# Hits are enriched below; roughly 0.74% of the tested compounds scored in any of these assays.
# GRP78 ERSR act = inducers of ER stress response in human glioma cells. U87-MG GRP78 promoter luciferase reporter, 16 h. Potency, µM, for inactives: at the highest dose activation, hits mostly activators. 0.02% of 420,000 active. AID 602332; further: potency means the concentration at half of the fitted maximal effect; series mostly up to about 76 µM; % of control where 0% means no effect; nearly all actives have a fitted effect of over 35% in size
#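 Stably transfected U87-MG human glioma cells carrying a GRP78-based luminescent sensor were seeded at 1000 cells/well, pin-dosed with compounds and incubated 16 h. Luciferase reagent was then added, and end-point luminescence was read after 10 min at room temperature.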
# Akt phos inh = Akt phosphorylation inhibition | activity change, % for hits at 50 µM | 0.32% of 360,000 active | AID 651550 | Neuro2A IGF-stimulated pAkt S473 HTRF, 20 min; active compounds read low; in the data active means activity change below about -80%; inconclusive means mostly about -51% to -80%; further: on the % scale 0 is the no-effect control and ±100 the full control effect
#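 Neuro2A cells (4,500/well, DMEM with 0.5% FBS) were treated with compound at a single 50 µM final concentration, stimulated with 6 nM IGF for 20 min at 37 °C, and lysed. Phospho-Akt Ser473 was read by HTRF as 665/615 ratio ×10^4.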
# Vif-APOBEC3G blk = Vif-A3G binding inhibition; 0.076% of 410,000 active; Potency, µM (highest dose often 46.1 µM), for inactives: top-dose activity, negative = active, usual class: inhibitors; Q9HC16; HeLa A3G-eYFP + Vif (tagged APOBEC3G with the HIV-1 protein that degrades it), YFP fluorescence, overnight; further: potency means the concentration at half of the fitted maximal effect; on the % scale 0 is the no-effect control and ±100 the full control effect; nearly all actives have a fitted effect of over 60% in size
# Target sequence (Q9HC16 whole entry, looked up): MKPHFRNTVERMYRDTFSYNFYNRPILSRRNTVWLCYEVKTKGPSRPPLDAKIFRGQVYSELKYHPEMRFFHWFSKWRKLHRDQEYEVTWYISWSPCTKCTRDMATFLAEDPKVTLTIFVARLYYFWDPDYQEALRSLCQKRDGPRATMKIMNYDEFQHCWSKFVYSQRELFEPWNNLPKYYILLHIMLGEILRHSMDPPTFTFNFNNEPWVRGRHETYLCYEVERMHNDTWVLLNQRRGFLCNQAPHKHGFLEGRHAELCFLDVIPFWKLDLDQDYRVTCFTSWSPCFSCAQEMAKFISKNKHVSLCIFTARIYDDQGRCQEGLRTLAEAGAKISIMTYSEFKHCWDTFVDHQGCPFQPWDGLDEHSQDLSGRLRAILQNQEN
#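 HeLa cells stably expressing Vif and C-terminally eYFP-tagged A3G, seeded overnight at 37 deg C, then exposed to compound by pintool overnight at 37 deg C. Rise in yellow fluorescence (Ex 488/Em 500-530, Acumen) marks blocked Vif-driven A3G degradation.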
# LDHA inh = inhibitors of human lactate dehydrogenase A; purified LDHA, NADH/diaphorase-resazurin fluorescence; active compounds read low; activity change, % (values are at about 110 or 230 µM); 0.15% of 480,000 active; in the data active means activity change below about -30%; inconclusive means mostly about -25% to -30%;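 further: plate controls were DMSO wells for no effect and wells without enzyme for full effect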
#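 LDH5 2 nM; NADH 0.06 mM, pyruvate 0.2 mM; 200 mM Tris pH 7.4, EDTA, Tween-20; 5 min RT. Detection: diaphorase 0.133 mg/mL + resazurin 37 µM, fluorescence ex540/em590 at 0 and 20 min; normalized to enzyme-free and DMSO wells.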
# PINK1 expr mod = PINK1 expression modulation; PINK1 immunofluorescence, high-content cytometry, 24 h; AID 624263; 0.2% of 410,000 active; Potency, µM (series often up to 76.6 µM), inactives show top-dose activation (PINK1 increase), actives largely listed as activators; active means well fitted activation curve with a large enough effect; inconclusive means small, poorly fitted or top-dose-only effect; cell line not stated here; further: potency means the concentration at half of the fitted maximal effect; % of control where 0% means no effect; nearly all actives have a fitted effect of over 65% in size
#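 Stable cell line treated 24 h with compounds at 5 concentrations (CCCP controls), then fixed and immunostained for PINK1 plus nuclear and cell stains; PINK1 immunofluorescence quantified by laser-scanning microplate cytometry.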
# Vif-A3F inh = inhibitors of Vif-A3F interaction; Potency, µM (top dose mostly 46.1 µM), for the others: at the highest dose activity, negative = active; AID 602313; HeLa A3F-eYFP + Vif (tagged APOBEC3F with the HIV-1 protein that degrades it), YFP fluorescence increase; 0.2% of 390,000 active; further: potency means the concentration at half of the fitted maximal effect; % of control where 0% means no effect; nearly all actives have a fitted effect of over 65% in size
#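 Fluorescence increase (Ex 488/Em 500-530) after overnight compound treatment at 37 deg C flags inhibition of Vif-driven A3F-eYFP loss in stable HeLa A3F-eYFP/Vif cells seeded overnight beforehand.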
# Numbers without * were called inactive; i = inactive; ? = inconclusive; . = no result shown; ! = not confirmed by another sample. Unless noted, the call rests on the fitted dose curve; in most records, active means well fitted curve in the direction sought with a large enough effect; inconclusive means small, poorly fitted or top-dose-only effect, or another doubt; inactive means no such curve, though single readings can be large; an effect the other way counts as inactive or inconclusive.
SMILES,GRP78 ERSR act,Akt phos inh,Vif-APOBEC3G blk,LDHA inh,PINK1 expr mod,Vif-A3F inh
COc1cc(/C=C2\C(=N)N3N=C(S(C)(=O)=O)SC3=NC2=O)ccc1OC(=O)c1ccco1,-2%,i,-1%,-3,1%,7.1µM*
CCOC(=O)/C(C#N)=C\c1ccc(N)cc1,.,.,.,9,.,.
NC(=S)n1[nH]c(-c2ccc([N+](=O)[O-])cc2)c(N=Nc2ccc(Cl)cc2)c1=O,-4%,i,-6%,-8,11µM*,-33%
COC(=O)c1ccc(C(=O)O)cc1,.,.,.,-5,.,.
Cc1cccc(C(=O)NNC2=C(C(=O)C(F)(F)F)CCC2)c1O,-8%,i,0%,-6,16µM*,.
Cc1c(N=N/C(C(=O)Nc2ccccc2)=C(/O)c2ccccc2)c(=O)n(-c2ccccc2)n1C,-3%,i,-3%,3,2%,10µM*
Cc1ccc(C(=O)Nc2cccc(O)c2)cc1S(=O)(=O)N1CCCCCC1,3%,i,-5%,-8,1%,3%
O=c1[nH]ncc2c3ccccc3n(Cc3cccc(Cl)c3)c12,1%,i,?,-4,4%,25µM*
CC(=O)c1sc(NC(=O)C(C)C)nc1C,-1%,i,0%,-5,-1%,.
COc1ccc(/C=C/C=C2\NC(=S)NC2=O)cc1,6%,i,?,-8,?,13µM*
CN(C)CCCNc1cc(N2CCN(C3CCCCC3)CC2)c2noc3c2c1C(=O)c1ccccc1-3,-4%,.,?,26,1%,4.5µM*
COC(=O)c1ccc(CSc2n[nH]c(=S)s2)o1,1%,-100%*,-3%,1,-1%,1%
O=C(O)c1ccccc1C(=O)Nc1ccc(Br)c(C(F)(F)F)c1,-4%,i,4%,1,-1%,-2%
COc1ccccc1NC(=O)C(C)N(C)CC(=O)Nc1cccc2ccccc12 (stereo not drawn),4%,i,-1%,3,0%,-5%
C1CCC(Nc2nnnn2C2CCCCC2)CC1,-3%,-104%*,-5%,-3,-1%,6%
O=C(/C=C/c1ccc(O)cc1)c1cccc(Br)c1,.,.,.,8,.,.
Cc1cc(C(=O)OCC(=O)Nc2ccccc2C(C)C)c2ccccc2n1,.,.,.,-40*,.,.
O=C(c1ccccc1)c1ccc(OCCCN2CCCCC2)cc1,0%,i,5%,-19,-1%,-2%
COCCN1C(=O)C(=O)/C(=C(/O)c2cccc(S(=O)(=O)N(C)C)c2)C12C(=O)N(C)c1ccccc12 (stereo not drawn),-4%,-108%*,1%,-4,-1%,-2%
Cn1nc(C(=O)NC(Cc2ccccc2)c2ccccc2)c2ccccc2c1=O (stereo not drawn),.,.,.,3,.,.
Cc1ccc(C(=O)Nc2ccc(S(=O)(=O)O)c3cc(S(=O)(=O)O)cc(S(=O)(=O)O)c23)cc1NC(=O)c1cccc(NC(=O)Nc2cccc(C(=O)Nc3cc(C(=O)Nc4ccc(S(=O)(=O)O)c5cc(S(=O)(=O)O)cc(S(=O)(=O)O)c45)ccc3C)c2)c1,-1%,.,7%,-94*,0%,.
O=Cc1cccn1-c1cc(Cl)c(Cl)cc1Cl,.,.,.,4,.,.
CCOc1ccccc1NC(=O)c1cc(-c2ccco2)nc2ccccc12,.,.,.,-1,.,.
CC(C)CCNCc1ccncc1,.,.,.,-1,.,.
CN1/C(=C\C(=O)C[n+]2ccc3ccccc3c2)C(C)(C)c2ccccc21,-5%,i,1%,-3,45µM*,?
SMILES,GRP78 ERSR act,Akt phos inh,Vif-APOBEC3G blk,LDHA inh,PINK1 expr mod,Vif-A3F inh
Cc1cc(C(F)(F)F)c2c(N)c(C(=O)NCc3ccc(Cl)cc3)sc2n1,.,i,.,1,2%,.
CN1CCCCCC1=Nc1ccc([N+](=O)[O-])cc1,-2%,i,1%,-4,-1%,-1%
O=C(COc1ccc(-c2ccccc2)cc1Cl)Nc1ncn[nH]1,.,.,.,-21,.,.
O=C(Cc1cccs1)NCc1cccnc1,-6%,-93%*,-4%,0,-1%,3%
COc1ccc(-c2ccc(-c3noc(-c4cc(OC)cc(OC)c4)n3)c(OC)n2)cc1,-1%,.,-5%,-9,2%,-2%
O=C(Nc1ccc2oc(-c3ccccc3)nc2c1)c1ccc2c(c1)OCCO2,2%,i,-13%,-2,13µM*,8%

# From PubChem BioAssay
